Reference: PubChem BioAssay (Tox21)
Where “and” joins values, the source holds several entries; their conditions need not be identical. Equal values may be shown once. Records with an inconclusive call do not appear. Calls of active or inactive are those of the source. Unless noted, calls come from the whole dose curve; as a rule, active = well fitted curve in the direction sought with a large enough effect in the repeat runs; inconclusive = weak or mixed curves; inactive = no such curve, though single readings can be large; an effect the other way counts as inactive or inconclusive.

Columns and labels:
[1] = biological target: Aromatase (Homo sapiens) (UniProt P11511); assay: qHTS assay to identify aromatase inhibitors (AID 743083); note: nearly all actives have a fitted effect of over 55% in size; note: potency is the fitted concentration of half-maximal effect
[2] = biological target: Aryl hydrocarbon receptor (Homo sapiens) (UniProt P35869); assay: qHTS assay to identify small molecule that activate the aryl hydrocarbon receptor (AhR) signaling pathway (AID 743085); note: nearly all actives have a fitted effect of over 15% in size; note: potency is the fitted concentration of half-maximal effect
In short: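 A multiplexed format paired cell viability (CellTiter-Fluor fluorescence) with AhR-dependent luciferase output (ONE-Glo luminescence) in the same wells of HepG2 DRE-luc cells after 24 h compound exposure at 37C.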

[3] = qHTS assay for small molecule agonists of the p53 signaling pathway - cell viability (AID 651633; calls by dose curve; note: nearly all actives have a fitted effect of over 30% in size; note: potency is the fitted concentration of half-maximal effect)
In short: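 p53RE-bla cells were treated with compound for 16 hours at 37 C. Cytotoxicity was then measured as CellTiter-Glo luminescence after 30 min at room temperature.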

[4] = qHTS assay for small molecule disruptors of the mitochondrial membrane potential - cell viability (AID 720634; calls by dose curve;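 note: human HepG2 liver cancer cells; series mostly up to about 83 µM; nearly all actives have a fitted effect of over 20% in size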)
In short: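 Same-well counter-screen: following the MMP dye addition, CellTiter-Glo was added to 1 hr compound-treated HepG2 cells and luminescence read after 30 min at room temperature.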

[5] = qHTS assay to test for compound auto fluorescence at 590 nm (red) in HepG2 cells (AID 720674)
In short: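 Seeding: 2,000 HepG2 cells/well, MEM/10% FBS, overnight 37 C. Dosing: compound vs DMSO. Incubation: 1 hr, 37 C, 5% CO2. Read: fluorescence 540 ex/590 em, Rose Bengal sodium as red reference.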

[6] = qHTS assay to test for compound auto fluorescence at 535 nm (green) in HepG2 cells (AID 720675)
[7] = qHTS assay to test for compound auto fluorescence at 460 nm (blue) in HEK293 cells (AID 720678)
In short: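 Measured: blue fluorescence (Ex 405/Em 460 nm) of compound-treated HEK293 cells, incubated overnight at 37C with 5% CO2 and scaled to triamterene equivalents.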

[8] = qHTS assay to test for compound auto fluorescence at 590 nm (red) in HEK293 cells (AID 720679)
In short: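 Using HEK293 cells at 2,000 per well, the screen added 23 nL of each compound after cell attachment and incubated overnight (37C, 5% CO2). The plate reader then captured red-label fluorescence, Ex/Em 540/590nm.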

[9] = qHTS assay to test for compound auto fluorescence at 460 nm (blue) in HEK293 cell free culture (AID 720681)
In short: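 Compounds were added to cell-free DMEM with 10% FBS and fluorescence read directly. The blue channel used 405 nm excitation and 460 nm emission, with triamterene as the reference fluorophore.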

[10] = qHTS assay to test for compound auto fluorescence at 535 nm (green) in HEK293 cell free culture (AID 720682)
In short: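 DMEM + 10% FBS, cell-free; cpd or DMSO pinned in; Ex485/Em535 read; output as fluorescein-equivalent signal.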

[11] = qHTS assay to test for compound auto fluorescence at 590 nm (red) in HEK293 cell free culture (AID 720683)
In short: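 Cell-free wells of DMEM with 10% FBS received compound, and intrinsic fluorescence was read at excitation/emission 540/590 nm. Values expressed as equivalence to Rose Bengal sodium.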

[12] = qHTS assay to test for compound auto fluorescence at 590 nm (red) in HepG2 cell free culture (AID 720684)
In short: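 Auto fluorescence equivalency versus Rose Bengal sodium, red channel Ex/Em 540/590 nm; compounds in cell-free MEM/10% FBS; DMSO vehicle control.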

[13] = qHTS assay to test for compound auto fluorescence at 535 nm (green) in HepG2 cell free culture (AID 720686)
[14] = qHTS assay to test for compound auto fluorescence at 460 nm (blue) in HepG2 cells (AID 720687)
In short: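 HepG2 cells in MEM with 10% FBS, attached overnight at 37 C, were exposed to compound or DMSO for 1 hr at 37 C, 5% CO2. Blue fluorescence was read at 405/460 nm, with triamterene as reference fluorophore.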

[15] = qHTS assay to identify small molecule antagonists of the glucocorticoid receptor (GR) signaling pathway - cell viability counter screen (AID 720693); note: nearly all actives have a fitted effect of over 55% in size; note: potency is the fitted concentration of half-maximal effect
[16] = qHTS assay to identify small molecule antagonists of the androgen receptor (AR) signaling pathway using the MDA cell line - cell viability counter screen (AID 743041; note: nearly all actives have a fitted effect of over 45% in size)
In short: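 Compound exposure lasted 16 h at 37C in MDA-kb2 AR-luc cells stimulated with R1881. Protease-based CellTiter-Fluor reagent was applied for the final 30 min and fluorescence measured.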

[17] = qHTS assay to identify small molecule antagonists of the estrogen receptor alpha (ER-alpha) signaling pathway using the BG1 cell line - cell viability counter screen (AID 743081);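 note: compound given together with 17beta-estradiol as the ER stimulus; series mostly up to about 70 µM; nearly all actives have a fitted effect of over 45% in size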
[18] = qHTS assay to identify small molecule that activate the aryl hydrocarbon receptor (AhR) signaling pathway - cell viability counter screen (AID 743086);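 note: HepG2 liver cells carrying the AhR DRE luciferase reporter; series mostly up to about 70 µM; nearly all actives have a fitted effect of over 45% in size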
In short: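 HepG2-AhR-luc (HG2L7.5c1) cells, 4000/well, treated 24 h at 37 C with compound; viability measured as CellTiter-Fluor fluorescence after 30 min in the same wells as the luciferase read.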

[19] = qHTS assay to identify small molecule phospholipidosis (PLD) inducers (AID 1259344; active = well fitted curve in the direction sought with a large enough effect; an effect the other way counts as inactive or inconclusive)
In short: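 Image-based: LipidTOX Red pit count/intensity per well and per cell; HepG2, 24 h compound at 37 C, PFA fixation, Hoechst counterstain.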

[20] = qHTS assay to identify aromatase inhibitors - cell viability counter screen (AID 743084);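 note: cells stimulated with testosterone during compound exposure; nearly all actives have a fitted effect of over 55% in size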

Measured: Potency

Chain of Aromatase (Homo sapiens) (P11511 whole entry, looked up): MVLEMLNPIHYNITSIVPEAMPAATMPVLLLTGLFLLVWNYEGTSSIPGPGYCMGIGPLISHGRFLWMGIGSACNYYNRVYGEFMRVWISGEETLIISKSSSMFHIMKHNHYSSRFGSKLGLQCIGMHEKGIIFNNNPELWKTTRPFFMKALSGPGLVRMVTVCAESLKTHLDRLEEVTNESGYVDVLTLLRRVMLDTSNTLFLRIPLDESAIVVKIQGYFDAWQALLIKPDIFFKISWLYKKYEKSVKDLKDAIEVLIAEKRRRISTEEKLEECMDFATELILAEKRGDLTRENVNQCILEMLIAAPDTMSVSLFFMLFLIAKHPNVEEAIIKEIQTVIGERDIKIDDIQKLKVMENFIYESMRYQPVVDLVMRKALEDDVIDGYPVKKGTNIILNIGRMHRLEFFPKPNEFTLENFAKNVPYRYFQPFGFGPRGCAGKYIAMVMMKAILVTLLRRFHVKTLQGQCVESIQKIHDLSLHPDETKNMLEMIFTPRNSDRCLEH
Chain of Aryl hydrocarbon receptor (Homo sapiens) (P35869 whole entry, looked up): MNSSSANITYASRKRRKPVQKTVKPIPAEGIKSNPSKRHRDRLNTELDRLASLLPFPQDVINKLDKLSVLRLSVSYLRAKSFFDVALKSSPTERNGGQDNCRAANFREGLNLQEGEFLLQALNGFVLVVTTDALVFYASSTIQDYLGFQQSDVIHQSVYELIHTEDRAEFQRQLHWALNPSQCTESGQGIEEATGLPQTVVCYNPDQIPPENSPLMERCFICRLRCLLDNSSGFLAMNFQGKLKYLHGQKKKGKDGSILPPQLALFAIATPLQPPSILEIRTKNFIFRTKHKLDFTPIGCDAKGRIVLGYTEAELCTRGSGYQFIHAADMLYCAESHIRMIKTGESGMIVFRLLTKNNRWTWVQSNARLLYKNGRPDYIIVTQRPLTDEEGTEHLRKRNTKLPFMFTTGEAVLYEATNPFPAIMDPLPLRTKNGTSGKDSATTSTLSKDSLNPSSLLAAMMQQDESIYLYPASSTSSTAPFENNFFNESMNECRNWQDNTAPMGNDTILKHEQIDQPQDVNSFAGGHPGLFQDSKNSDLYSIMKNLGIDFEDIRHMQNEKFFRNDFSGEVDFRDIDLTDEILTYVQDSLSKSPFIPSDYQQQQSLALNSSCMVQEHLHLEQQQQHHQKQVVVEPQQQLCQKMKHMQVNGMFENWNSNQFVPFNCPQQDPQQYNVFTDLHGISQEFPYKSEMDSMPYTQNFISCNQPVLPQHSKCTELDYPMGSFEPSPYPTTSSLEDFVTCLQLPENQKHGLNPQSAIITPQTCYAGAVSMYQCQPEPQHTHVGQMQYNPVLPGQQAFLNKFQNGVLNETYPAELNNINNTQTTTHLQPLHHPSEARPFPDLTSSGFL

Cc1cccc(C)c1
inactive: [1] | [2]

O=C(O)/C=C/C(=O)O
not listed: [1] | [2] | [19] | [20]
inactive: all other assays above

Oc1c(Cl)cc(Cl)cc1Cl
inactive: [5] | [6] | [7] | [8] | [9] | [10] | [11] | [12] | [13] | [14] | [1]

NC(=Nc1ccccc1)Nc1ccccc1
active: [1] 23.7 µM

CCCCCCCCCc1ccc(OCCOCCO)cc1
active: [1] 21.1 µM
inactive: [2]

N#CCCNCCC#N
inactive: [1] | [2]

CC(C)(C)c1ccc(O)cc1
inactive: [5] | [6] | [7] | [8] | [9] | [10] | [11] | [12] | [13] | [14] | [19]

N#CC1(O)CCCCC1
inactive: [1]

ClC(Cl)(Cl)c1ccc(C(Cl)(Cl)Cl)cc1
inactive: [1] | [2]

O=[N+]([O-])c1ccccc1Cl
not listed: [3] | [4] | [15] | [16] | [17] | [18] | [19] | [20]
inactive: all other assays above

O=C1OC(=O)c2c(Br)c(Br)c(Br)c(Br)c21
inactive: [1] | [2]

Cc1cc([N+](=O)[O-])ccc1N
inactive: [1] | [2]

Clc1nc(Cl)c(Cl)c(Cl)c1Cl
inactive: [1]

O=P(OC(CCl)CCl)(OC(CCl)CCl)OC(CCl)CCl
inactive: [2]

Cc1ccc([N+](=O)[O-])cc1N
inactive: [1]
active: [2] 61.1 µM

CNc1ccccc1
inactive: [2]

Cc1ccc(O)cc1C
inactive: [5] | [6] | [7] | [8] | [9] | [10] | [11] | [12] | [13] | [14] | [1]

Cc1ccc2ccccc2c1C
inactive: [5] | [6] | [7] | [8] | [9] | [10] | [11] | [12] | [13] | [14]

O=C(O)/C=C\C(=O)O
not listed: [1] | [2] | [20]
inactive: all other assays above

OC(c1ccccc1)(c1ccccc1)C1CN2CCC1CC2 (configuration not stated)
inactive: all assays above

COc1ccc2c(c1)C13CCCC[C@@H]1C(C2)N(C)CC3 (some centres not stated)
inactive: all assays above

O=C1CCCCC1CN1CCCCC1 (configuration not stated)
inactive: all assays above

CCCCNCC(O)c1ccc(O)cc1 (configuration not stated)
not listed: [1] | [2] | [20]
inactive: all other assays above

CCCCCCCCCC(=O)O[C@H]1CC[C@H]2[C@@H]3CCC4=CC(=O)CC[C@]4(C)[C@H]3CC[C@]12C
inactive: all assays above

CCCCCc1cc(O)c2c(c1)OC(C)(C)[C@@H]1CCC(C)=C[C@@H]21
active: [3] 23.7 µM | [15] 23.9 µM | [2] 9.44 µM
not listed: [1] | [4]
inactive: all other assays above

O=C1CN(O)C(c2ccccc2)=c2cc(Cl)ccc2=N1
inactive: all assays above

CCC1(c2cnc[nH]2)Cc2ccccc2C1
active: [1] 26.6 µM | [2] 23.7 µM and 8.41 µM
inactive: all other assays above
